From PubChem BioAssay (NCATS)
Inconclusive results are not listed. A call without a number means that no potency is given here. Active and inactive are the calls of the source. The call rests on the fitted dose curve; in most records, active means well fitted inhibition curve with a large enough effect; inconclusive means small, poorly fitted or top-dose-only effect; inactive means flat fitted curve, though single readings scatter.

Test: qHTS to identify inhibitors of the type 1 interferon - major histocompatibility complex class I in skeletal muscle: primary screen against the NCATS Pharmaceutical Collection (AID 1347407);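 further: luminescence of HiBiT knocked into endogenous HLA-B as interferon-induced MHC class I level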
Settings: human skeletal muscle cells, IFN-b-induced MHC-I HiBiT luminescence, 24 h; series mostly up to 45.9 µM
Procedure, shortened: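 Cells were seeded with 4 ng/ml IFN-beta, incubated 1 h, then dosed with compounds over eight 1:5 steps up to 46 uM final. After 24 h at 37 C, HiBiT lytic reagent was added and luminescence read after 10 min lysis in the dark.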

| SMILES | Potency |
| --- | --- |
| O=C1CC[C@H](C(=O)N2CCCCC2)N1 | inactive |
| CCCC(CCC)(C(=O)OCC)C(=O)OCC | inactive |
| Cc1ccc2c(Cl)cc(Cl)c(O)c2n1 | inactive |
| N#Cc1cc(NC(=O)C(=O)O)c(Cl)c(NC(=O)C(=O)O)c1 | inactive |
| O=C(CCCl)NCc1ccccc1 | inactive |
| C=CCOc1cc(Cl)ccc1C(=O)NCCN(CC)CC | inactive |
| COc1cc(C=O)ccc1O | inactive |
| CCN1CCN(C(=O)N[C@@H](C(=O)N[C@@H]2C(=O)N3[C@@H]2SC(C)(C)[C@H]3C(=O)O)c2ccccc2)C(=O)C1=O | inactive |
| Fc1ccc(C(c2ccc(F)cc2)N2CCNCC2)cc1 | inactive |
| CCOc1ncc(F)c(=O)[nH]1 | inactive |
| CC(COc1ccccc1)NN (stereo not drawn) | inactive |
| CC(C)=CCC/C(C)=C/CC/C(C)=C/CCC(=O)OC/C=C(\C)CCC=C(C)C | inactive |
| CCCCC(O)/C=C(C)/C=C/C=C/C(=O)N1CCCC1=O (stereo not drawn) | inactive |
| CCCCCC[C@@H](CCC)C(=O)O | inactive |
| CCO[C@H](Cc1ccc(OCCc2ccc(OS(C)(=O)=O)cc2)cc1)C(=O)O | inactive |
| NC(=O)NS(=O)(=O)c1ccc(Cl)cc1 | inactive |
| Nc1ccc(C(=O)OCC(O)CO)cc1 (stereo not drawn) | inactive |
| CCOC(=O)C(O)c1ccccc1 (stereo not drawn) | inactive |
| CC(=O)c1ccc(O)c(C(N)=O)c1 | inactive |
| Nc1nc(=O)n([C@@H]2O[C@H](CO)[C@@H](O)[C@@H]2F)cc1I | inactive |
| C1=CC2C3C=CC(C3)C2C1 (stereo not drawn) | inactive |
| Cc1cc(O)c(C)c(C)c1O | inactive |
| CCCCOC(=O)CCCCCCCCC(=O)OCCCC | inactive |
